Sampled rows, rich in hits. Any-hit rate of the full collection: about 6%.
D1 ag: human D1 receptor agonism | HEK293 T-REx D1 cells, calcium flux, agonist mode | activation, % at 2 µM | actives 1% (n = 360,000); in the data active means activation above about 30%; further: 0% is about no effect
Target sequence (P21728 whole entry, looked up): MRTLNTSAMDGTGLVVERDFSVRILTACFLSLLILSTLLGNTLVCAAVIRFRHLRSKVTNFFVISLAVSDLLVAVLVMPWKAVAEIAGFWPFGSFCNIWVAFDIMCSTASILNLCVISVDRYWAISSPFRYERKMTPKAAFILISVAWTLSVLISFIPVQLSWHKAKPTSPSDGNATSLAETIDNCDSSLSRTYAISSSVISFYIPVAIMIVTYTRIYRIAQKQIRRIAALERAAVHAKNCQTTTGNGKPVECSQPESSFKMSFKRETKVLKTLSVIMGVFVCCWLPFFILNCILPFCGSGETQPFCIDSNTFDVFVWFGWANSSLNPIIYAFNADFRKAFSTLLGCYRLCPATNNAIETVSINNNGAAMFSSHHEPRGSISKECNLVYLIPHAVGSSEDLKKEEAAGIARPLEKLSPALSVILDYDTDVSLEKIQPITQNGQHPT
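Tetracycline-induced HEK293 TREx D1 cells, force-coupled to calcium signalling, were dye-loaded with a no-wash calcium kit. Compound was pin-added after a 10 s baseline. Fluorescence was read kinetically at 1 cycle/s for 180 s, with calcium rises flagged as agonism.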
D1 antag: antagonists of human D1 dopamine receptor; activity change, negative = inhibition, % at 10 µM; HEK293 TREx D1 cells, calcium flux, dopamine EC80; stronger effect = lower value; P21728; actives 3.2% (n = 360,000); AID 504652; in the data active means activity change below about -30%; further: on the % scale 0 is the no-effect control and ±100 the full control effect
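Tetracycline-induced HEK293 T-REx cells with force-coupled D1 receptor were loaded with a no-wash calcium dye. Compound was added after a 10 s baseline and read kinetically for 180 s; EC80 dopamine was then added and calcium flux followed another 180 s.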
D3 ag: activates the human D3 dopamine receptor; P35462; D3R DiscoveRx beta-arrestin cells, luminescence, 90 min; max activation, %; actives 0.58% (n = 410,000); AID 652048; in the data active means max activation above about 30%; further: 0% is about no effect
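Agonist mode: compounds and dopamine controls were applied to plated cells for 90 min at 37 degrees C after an overnight attachment at 1500 cells/well. Luminescent read-out followed 30 - 60 minutes at room temperature with DiscoveRx detection reagent.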
D1 potentiator: potentiators of human D1 dopamine receptor; HEK293 TREx D1 cells, calcium flux, dopamine EC20 potentiation; P21728; potentiation, % at 10 µM; AID 504651; actives 0.036% (n = 360,000); in the data active means potentiation above about 30%; further: 0% is about no effect
DRD3 antagonist: D3 dopamine receptor (human) antagonism; D3R cells, DiscoveRx beta-arrestin luminescence, antagonist mode; stronger effect = lower value; max response, negative = inhibition, %; actives 2.5% (n = 360,000); AID 652054; in the data active means max response below about -50%; inconclusive means no clear call, values can overlap the other calls; further: on the % scale 0 is the no-effect control and ±100 the full control effect
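Cells plated overnight at 1500 cells/well, then exposed to library compounds with dopamine controls for 90 minutes at 37 degrees C. DiscoveRx reagent added for 30–60 minutes at room temperature; luminescence read, quantitative HTS format.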
Numbers without * were called inactive; ? = inconclusive; / = no result shown; ! = not active in a repeat.

SMILES	D1 ag	D1 antag	D3 ag	D1 potentiator	DRD3 antagonist
O=C(Nc1ccc(F)cc1F)c1cc2nc3c(c(C(F)(F)F)n2n1)CCCC3	0	-33*	23	-4	8
O=C(O)c1cc(Cl)ccc1-c1ccc(/C=C/c2cc(C(F)(F)F)[nH]c(=O)n2)o1	97*	-14	6	9	-2
O=C(CCCCn1c(=O)c2ccccc2n(Cc2ccccc2)c1=O)NC1CCN(Cc2ccccc2)CC1	5	2	-20	-10	-58*
CCC(=O)N1Cc2cc(C(=O)N(C)C)nc(-c3cccc(-c4cncnc4)c3)c2[C@@H]1CCO	/	/	-12	/	0
Cc1[nH][nH]c(=O)c1C(c1ccc(-c2ccc(Cl)cc2Cl)o1)c1c(C)[nH][nH]c1=O	55*	-1	/	-2	/
CSC1=NCCN1S(=O)(=O)c1ccc2ccccc2c1	1	-14	5	0	-2
CCC(CN(C)C)Oc1cc(NCc2ccccc2)c2ncn(C(C)C)c2c1 (centres undefined)	/	/	-18	/	-55*
CC(=O)c1ccc(NC(=O)C2CCC(CNS(=O)(=O)c3cccc4nsnc34)CC2)cc1 (centres undefined)	16	-20	17	-6	/
CC(C)(C)c1ccc(C(=O)NCCCN2CCN(CCCNC(=O)c3ccc(C(C)(C)C)cc3)CC2)cc1	24	-30*	-5	-7	0
O=C(COC(=O)c1cc(Br)ccc1O)NC12CC3CC(CC(C3)C1)C2	/	/	2	/	-12
Cc1ccc(NC(=O)Nc2csc3c2CCCC3)c(C)c1	7	-25	-24	-6	/
C#Cc1ccc([C@@H]2C=C(C(=O)OCC=C)O[C@H](OCC)[C@H]2CCCO)cc1	19	11	12	3	-26
COc1ccc(S(=O)(=O)CCC(=O)N2CCN(c3ccc(C(C)=O)cc3)CC2)cc1	10	-39*	-10	-11	10
O=C1NC(=S)S/C1=C\c1ccc2ccccc2c1	3	-31*	-2	-2	33
Cc1cc(NS(=O)(=O)c2cccs2)no1	1	-83*	2	-15	21
O=C(CSc1nc2c([nH]c3ccccc32)c(=O)n1-c1cccc(C(F)(F)F)c1)N1CCc2ccccc21	0	4	5	0	/
COc1cccc(NC(=O)c2nnn(Cc3ccc(OC)c(Br)c3)c2N)c1	5	-73*	2	-2	/
Oc1ccc(C(=S)N2CCN(Cc3ccccc3)CC2)cc1	4	-12	-6	-3	-7
O=S(=O)(/C(=C/c1ccc(C(F)(F)F)cc1)c1nc2ccccc2[nH]1)c1ccccc1	1	4	-29	-4	-77*
C=CCn1c(SCC(=O)Nc2ccc(C(=O)O)cc2)nc2scc(-c3ccccc3)c2c1=O	/	/	-8	/	-71*
COc1cccc(CN2CCN(Cc3cc4ccccc4[nH]3)CC2CCO)c1 (centres undefined)	72*	-49*	-10	-1	-7
CC1CCN(CCCNC(=O)c2cc3c(=O)n(C)c4ccccc4c3n2C)CC1	0	11	-16	-1	-83*
COC(=O)C1=CN(c2ccc3c(c2)OCO3)C(N)=C(C#N)C1c1ccccc1 (centres undefined)	/	/	-2	/	-15
COc1ccc(-c2csc(NCc3ccco3)n2)cc1C	-1	-14	-7	-3	0
COc1cccc(-c2cc(C(=O)NCC3CCCO3)c3cc(C)cc(C)c3n2)c1 (centres undefined)	5	-24	66*	0	34
SMILES	D1 ag	D1 antag	D3 ag	D1 potentiator	DRD3 antagonist
Cc1ccc(OCCn2c(-c3ccc(Br)cc3)nc3ccccc3c2=O)cc1C	0	-7	-8	0	/
CCc1ccc(C2c3c(oc4ccc(C)cc4c3=O)C(=O)N2c2nc(C)c(C)s2)cc1 (centres undefined)	2	13	-5	0	/
Cc1ccc(C(=S)N2CCN(Cc3ccccc3)CC2)cc1	-1	/	-26	-6	-71*
C[C@@H](C(=O)Nc1ccc2ccccc2c1)[C@@H]1C[C@@]1(C)[C@@H](NC(=O)c1ccccc1)c1ccccc1	1	-10	-14	-3	0
Cc1ccc(S(=O)(=O)CC(=O)N2CCN(c3nc4c(F)cccc4s3)CC2)cc1	56*	/	-10	-2	/
NC[C@H](O)c1ccc(O)c(O)c1	7	3	47*!	-7	-29
CCOc1cc(C)c(S(=O)(=O)NC2CCCCC2)cc1C	18	-33*	-16	-5	-12
CCOc1ccccc1NC(=O)CSc1nnnn1Cc1ccccc1	3	10	5	-5	-59*
O=C(Nc1cccc(-c2ccc(N3CCCCC3)nn2)c1)c1ccc(Br)o1	2	-23	0	-3	6
COc1ccccc1NC(=O)CSC1=Nc2ccccc2C2=NC(CC(=O)NCc3ccco3)C(=O)N12 (centres undefined)	0	-21	-18	-3	/
CCCCCCN(CCCCCC)C(=O)Cc1c(-c2ccc(F)cc2)[nH]c2ccccc12	-1	-61*	17	-7	42
NC(=O)COC(=O)c1ccc(S(=O)(=O)NCc2ccco2)cc1	4	-1	-5	-8	-24
COc1ccc(C(NC(=O)C2CCN(Cc3ccc(Oc4ccccc4)cc3)CC2)c2ccccc2C)cn1 (centres undefined)	/	/	-15	/	-79*
CN1CCN(c2nc(-c3cc4ccccc4o3)cs2)CC1	4	5	-8	-4	2
CN(C)C(=O)CCc1ccc2c3c([nH]c2c1)[C@]1(CCC2CCCC2)[C@@H](C(=O)N2CCOCC2)C[C@H](CC(=O)NCCc2ccccn2)C(=O)N1CC3	/	/	17	/	24
COc1ccccc1C(=O)NC(=S)NNC(=O)c1sc2ccccc2c1Cl	199*	10	-3	6	10
Cc1nn(C)c(C(=O)NNC(=S)NCc2ccccc2)c1Cl	6	-32*	-1	-6	-4
Cc1ccc(-c2nn(-c3ccccc3)c3[nH]c(=O)c(CNCc4ccccc4)cc23)cc1	-2	19	-8	7	-65*
COC(=O)[C@@]1(C(C)C)N=C(c2cc(OC)c(OC)c(OC)c2)[C@]2(O1)C(=O)Nc1ccc(F)cc12	/	/	3	/	17
CN(C)c1ccc(/C=N/NC(=O)CN2CCN(c3ccc(F)cc3)CC2)cc1	1	1	/	-6	/
O=C1CCC(CCC(=O)N2CCCC(C(=O)c3ccc4c5c(cccc35)CC4)C2)=NN1 (centres undefined)	1	1	-10	1	-8
Cc1cccnc1C(NC(=O)C1CCN(CCCOc2ccccc2)CC1)c1ccc(F)cc1 (centres undefined)	/	/	-27	/	-105*
Cc1ccc(NC(=O)OCCN2CCN(Cc3ccccc3)CCC2=O)cc1	-1	12	0	-1	6
COc1ccc(C2=NN(C(=S)Nc3ccccc3)C(c3ccccc3)C2)cc1 (centres undefined)	3	-8	-7	-2	-20
O=S(=O)(NCCN1CCOCC1)c1cc(Cl)c(Cl)cc1Cl	6	-31*	1	-5	3
SMILES	D1 ag	D1 antag	D3 ag	D1 potentiator	DRD3 antagonist
CCOc1ccc(NC(=O)CN2CCN(c3ccc(F)cc3)CC2)cc1S(=O)(=O)N1CCCC1	/	/	1	/	-20
Cc1ccc(N=CC=C2OC(C)(C)C(C)(C)O2)c(C)c1	1	-42*	1	-3	19
COc1cccc(CNC(=O)CN2N=C(c3ccc(C)cc3)CCC2=O)c1	0	-8	33*	2	/
COCCNC(=O)c1onc(CCl)c1C(=O)OC	3	5	-13	-5	-29
O=c1oc2ccccc2c(Nc2ccc(Cl)cc2)c1[N+](=O)[O-]	33*	-4	6	-11	15
Cc1ccc(OCc2cc(C(=O)NC(C)Cc3cnccn3)no2)cc1C (centres undefined)	3	-40*	-4	5	-2

Compound activity deposited in PubChem BioAssay by National Center for Advancing Translational Sciences (NCATS).
